Our source for the outcome and Potency values is PubChem BioAssay (Tox21).

The nature of assay [1]: qHTS assay to identify small molecule antagonists of the estrogen related receptor (ERR) signaling pathway - cell viability counter screen (AID 1224818).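 Further: series mostly up to about 46 µM; viability measured after 17.5 h of compound exposure.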 The procedure, abridged:
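Cytotoxicity counter screen: fluorescence from CellTiter-Fluor, added after 17.5 h compound exposure at 37 C and read 30 min later. ERR cell line seeded at 2,000 cells/well, preincubated 6 h before dosing.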
A general note: qHTS replaces the single test concentration by a dilution series.

A short description of assay [2]: qHTS assay to identify small molecule antagonists of the estrogen related receptor (ERR) signaling pathway (AID 1224819;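 further: luminescence from an ERR-driven luciferase reporter measured with One-Glo reagent; series mostly up to about 46 µM; nearly all actives have a fitted effect of over 50% in size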). In a few lines: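 LOPAC library screened for antagonism as reduced One-Glo luminescence in ERR reporter cells (2,000/well). Compounds were added after 6 h pre-incubation and left 18 h at 37C; reading followed a 30 min room-temperature reagent step.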

A short description of assay [3]: qHTS assay to identify small molecule agonists of the estrogen related receptor (ERR) signaling pathway (AID 1224820). The procedure, abridged: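 An ERR cell line provided by NTP was seeded at 2,000 cells per well and allowed to settle for 6 h before compounds in DMSO were added. After 18 h at 37 C, luciferase activity was measured by One-Glo luminescence.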
For assay [4], the system named is estrogen-related receptor alpha (ERRalpha) with PGC-1alpha coactivator, human. Description: qHTS assay to identify small molecule antagonists of the estrogen related receptor signaling pathway with the pleiotropic PPARgamma coactivator (PGC) (AID 1224821; calls by dose curve;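 further: series mostly up to about 46 µM; lower luminescence signal means antagonism of PGC/ERR signalling; nearly all actives have a fitted effect of over 50% in size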). The procedure, abridged:
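A PGC/ERR cell line supplied by NTP is seeded, allowed 6 h at 37 C, and treated with test compounds in DMSO for 18 h. Signal is then measured as luciferase luminescence using One-Glo.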

A short description of assay [5]: qHTS assay to identify small molecule antagonists of the estrogen related receptor signaling pathway with the pleiotropic PPARgamma coactivator (PGC) cell viability counter screen (AID 1224822; further: series mostly up to about 46 µM). The procedure, abridged:
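Viability counter-screen read by fluorescence intensity after 30 min with CellTiter-Fluor at 37 C; PGC/ERR reporter cells were exposed to compounds for 17.5 h at 37 C following a 6 h preincubation.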

The nature of assay [6]: qHTS assay to identify small molecule agonists of the estrogen related receptor signaling pathway with the pleiotropic PPARgamma coactivator (PGC) (AID 1224823). The procedure, abridged: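 Compounds dissolved in DMSO are added by pin tool to PGC/ERR cells that have settled for 6 h, and incubation continues 18 h at 37 C. Reporter output is measured as One-Glo luminescence.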

For assay [7], the target named is Luciferin 4-monooxygenase (Photinus pyralis) (UniProt P08659). Kind of assay: qHTS assay to identify small molecule inhibitors of firefly luciferase (AID 1224835). Further: nearly all actives have a fitted effect of over 25% in size. Further: potency means the concentration at half of the fitted maximal effect. The procedure, abridged:
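Inhibition of purified Photinus luciferase is measured by luminescence. Substrate levels (D-luciferin, ATP) sit at their KM values. Each compound is tested in a concentration series.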

A short description of assay [8]: qHTS assay to identify small molecule agonists of the constitutive androstane receptor (CAR) signaling pathway - cell viability counter screen (AID 1224836). Further: series mostly up to about 92 µM; nearly all actives have a fitted effect of over 45% in size. In a few lines: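 Double-stable HepG2 hepatoma cells (hCAR plus CYP2B6-2.2kb) are treated for 23 h at 37 C with test compounds in 15-point concentration series. PK11195 at 0.75 uM final is co-added. Cell viability is quantified by CellTiter-Fluor.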

Assay [9] is described as follows: qHTS assay to identify small molecule antagonists of the constitutive androstane receptor (CAR) signaling pathway - cell viability counter screen (AID 1224837). Further: series mostly up to about 92 µM; nearly all actives have a fitted effect of over 45% in size. The procedure, abridged:
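Cytotoxicity counter-screen: CellTiter-Fluor fluorescence after 23 h compound exposure (15-point qHTS) in double-stable HepG2-CYP2B6-hCAR cells, with 50 nM CITCO added.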

Assay [10] deals with Nuclear receptor subfamily 1 group I member 3 (Homo sapiens) (UniProt Q14994). Kind of assay: qHTS assay to identify small molecule antagonists of the constitutive androstane receptor (CAR) signaling pathway (AID 1224838).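 Further: HepG2 cells stably expressing hCAR with CYP2B6 luciferase reporter stimulated by CITCO; nearly all actives have a fitted effect of over 40% in size.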 Further: potency means the concentration at half of the fitted maximal effect. In a few lines:
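Antagonism measured as luciferase signal (ONE-Glo, 30 min, room temperature) in CAR-stimulated cells: HepG2-CYP2B6-hCAR double-stable line exposed 24 hr at 37 C to compound in a 15-point series plus 50 nM CITCO.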

For assay [11] the target is unchanged. Description: qHTS assay to identify small molecule agonists of the constitutive androstane receptor (CAR) signaling pathway (AID 1224839). Further: nearly all actives have a fitted effect of over 15% in size. Further: potency means the concentration at half of the fitted maximal effect.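 On activation: HepG2 cells stably carrying human CAR and a CYP2B6 luciferase reporter; series mostly up to about 92 µM.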 The procedure, abridged: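 Readout: firefly luciferase luminescence via ONE-Glo. System: HepG2 double-stable for hCAR and CYP2B6-2.2kb. Conditions: 15-point compound titration, PK11195 at 0.75 uM final, 24 h incubation.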

Assay [12] in a line: qHTS assay to identify small molecule antagonists of the estrogen related receptor signaling pathway with the pleiotropic PPARgamma coactivator (PGC) from Tox21 10K library - cell viability counter screen (AID 1224840; active means well fitted cell-killing curve with a large enough effect in the repeat runs, not every such curve was filed as active; further: nearly all actives have a fitted effect of over 40% in size; further: potency means the concentration at half of the fitted maximal effect). The procedure, abridged:
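Counter-screen for cytotoxicity: after 17.5 h compound exposure at 37 C, CellTiter-Fluor reagent added to PGC/ERR cells for 30 min and fluorescence read. Cells were seeded at 2,000 per well 6 h before dosing.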

A short description of assay [13]: qHTS assay to identify small molecule antagonists of the estrogen related receptor signaling pathway with the pleiotropic PPARgamma coactivator (PGC) from Tox21 10K library (AID 1224841; call rule not given here; further: series mostly up to about 92 µM; actives are mostly falling curves and most rising ones were filed inactive; nearly all actives have a fitted effect of over 50% in size). The procedure, abridged:
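Luminescence (One-Glo, 30 min at room temperature) after 18 h compound treatment at 37 C of PGC/ERR reporter cells plated at 2,000 cells/well and settled 6 h beforehand.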

A short description of assay [14]: qHTS assay to identify small molecule agonists of the estrogen related receptor signaling pathway with the pleiotropic PPARgamma coactivator (PGC) from Tox21 10K library (AID 1224842). Further: nearly all actives have a fitted effect of over 15% in size. In a few lines:
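Luminescence from One-Glo (30 min, room temperature) measured after PGC/ERR cells had 18 h at 37 C with pinned compound (23 nL in DMSO). Cells had been seeded at 2,000 per well and pre-incubated 6 h.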

Assay [15] deals with Thyrotropin receptor (Homo sapiens) (UniProt P16473). Description: qHTS assay to identify small molecule agonists of the thyroid stimulating hormone receptor (TSHR) signaling pathway (AID 1224843; calls by dose curve; further: nearly all actives have a fitted effect of over 45% in size; further: potency means the concentration at half of the fitted maximal effect). The procedure, abridged: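 Agonist activity read as cAMP rise via d2/cryptate HTRF competition, 1 h room-temperature detection, in HEK293 cells expressing TSHR. Fifteen-point titrations, each run in triplicate, with a 30 min room-temperature incubation beforehand.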
Thyrotropin receptor (Homo sapiens), sequence (P16473 whole entry, looked up): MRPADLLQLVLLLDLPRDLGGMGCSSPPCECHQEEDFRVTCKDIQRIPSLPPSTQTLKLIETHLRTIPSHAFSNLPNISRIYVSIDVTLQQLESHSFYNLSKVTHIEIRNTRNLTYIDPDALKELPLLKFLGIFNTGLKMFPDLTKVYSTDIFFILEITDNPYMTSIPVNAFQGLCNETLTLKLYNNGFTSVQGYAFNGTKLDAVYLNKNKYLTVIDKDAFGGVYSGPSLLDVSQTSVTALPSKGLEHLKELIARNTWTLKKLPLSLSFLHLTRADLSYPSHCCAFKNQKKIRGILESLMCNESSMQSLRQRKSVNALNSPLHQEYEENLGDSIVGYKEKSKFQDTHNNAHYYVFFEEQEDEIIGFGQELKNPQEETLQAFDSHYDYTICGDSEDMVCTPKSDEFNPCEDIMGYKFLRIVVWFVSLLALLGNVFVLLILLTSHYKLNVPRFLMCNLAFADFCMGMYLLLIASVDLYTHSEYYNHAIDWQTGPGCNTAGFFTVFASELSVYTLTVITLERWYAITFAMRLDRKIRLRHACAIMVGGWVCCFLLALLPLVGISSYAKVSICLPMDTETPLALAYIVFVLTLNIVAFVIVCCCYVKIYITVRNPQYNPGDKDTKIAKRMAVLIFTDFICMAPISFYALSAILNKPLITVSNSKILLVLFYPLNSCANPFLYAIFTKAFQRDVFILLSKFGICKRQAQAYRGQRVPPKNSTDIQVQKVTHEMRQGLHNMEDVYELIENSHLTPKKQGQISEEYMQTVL

Assay [16] is described as follows: qHTS assay to identify small molecule agonists of the hypoxia (HIF-1) signaling pathway - cell viability counter screen (AID 1224844; calls by dose curve; further: nearly all actives have a fitted effect of over 50% in size; further: potency means the concentration at half of the fitted maximal effect). In a few lines:
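Cytotoxicity measured by CellTiter-Glo ATP luminescence in the wells also read for beta-lactamase signal. Cells were HRE-bla ME-180 (2,000/well, 0.5% dialyzed FBS), exposed to compounds for 17 h at 37C.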

Assay [17] can be described thus: qHTS assay to identify small molecule antagonists of the estrogen related receptor (ERR) signaling pathway from Tox21 library - cell viability counter screen (AID 1224834). Further: nearly all actives have a fitted effect of over 30% in size. Further: potency means the concentration at half of the fitted maximal effect. In a few lines: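 CellTiter-Fluor fluorescence, read after 30 min at 37 C, measures viability of ERR cells. Cells plated at 2,000/well and incubated 6 h before pin-tool compound addition, then exposed 17.5 hours at 37 C.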

Assay [18] is described as follows: qHTS assay to identify small molecule agonists of H2AX (AID 1224845; active means well fitted activation curve with a large enough effect in the signal ratio in the repeat runs, not every such curve was filed as active; the % refers to the signal ratio). In a few lines: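 Phospho-H2AX Ser139 measured by HTRF (ex 320 nm; em 665 and 620 nm) after 24 hr antibody incubation. Compounds, 15 concentrations, 0.76% DMSO, were applied to CHO-K1 cells for 3hr at 37C before lysis.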
Assay [19] in a line: qHTS assay to identify small molecule agonists of the hypoxia (HIF-1) signaling pathway (AID 1224846; active means well fitted activation curve with a large enough effect in the signal ratio in the repeat runs, not every such curve was filed as active; the % refers to the signal ratio). In a few lines: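 Compounds added to ME-180 cells carrying hypoxia-response-element beta-lactamase reporter (0.5% dialyzed FBS, 5 h preplating), 17 h at 37C; agonist activity detected by CCF4-AM B/G FRET read-out.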
Assay [20] can be described thus: qHTS assay to identify small molecule agonists of the retinoic acid receptor (RAR) signaling pathway (AID 1159553). Further: potency means the concentration at half of the fitted maximal effect. The procedure, abridged: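 Luminescence was measured 30 min after luciferase reagent addition at room temperature. Before that, C3RL4 reporter cells (1,000 per well, plated overnight) were treated with compound for 6 hr at 37 C and 5% CO2.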

Molecules are shown by their SMILES. Values joined by “and” are separate entries in the source; they are usually repeats but may differ in a detail not shown here. Equal entries are not always repeated. Inconclusive results are not listed. More than one record can exist for a structure, and the calls need not agree. Active and inactive are the calls of the source. Unless noted, the call rests on the fitted dose curve; in most records, active means well fitted curve in the direction sought with a large enough effect in the repeat runs; inconclusive means weak or mixed curves; inactive means no such curve, though single readings can be large; an effect the other way counts as inactive or inconclusive.

Nuclear receptor subfamily 1 group I member 3 (Homo sapiens), sequence (Q14994 whole entry, looked up): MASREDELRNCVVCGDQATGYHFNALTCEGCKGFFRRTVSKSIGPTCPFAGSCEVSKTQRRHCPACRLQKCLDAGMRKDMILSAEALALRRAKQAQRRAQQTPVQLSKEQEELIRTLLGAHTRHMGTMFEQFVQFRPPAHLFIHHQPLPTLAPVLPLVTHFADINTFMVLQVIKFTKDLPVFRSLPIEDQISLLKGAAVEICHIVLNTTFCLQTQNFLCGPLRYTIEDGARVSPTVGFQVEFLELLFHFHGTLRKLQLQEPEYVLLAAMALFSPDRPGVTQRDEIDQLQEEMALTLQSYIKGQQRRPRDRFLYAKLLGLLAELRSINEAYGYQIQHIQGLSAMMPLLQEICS
Luciferin 4-monooxygenase (Photinus pyralis), sequence (P08659 whole entry, looked up): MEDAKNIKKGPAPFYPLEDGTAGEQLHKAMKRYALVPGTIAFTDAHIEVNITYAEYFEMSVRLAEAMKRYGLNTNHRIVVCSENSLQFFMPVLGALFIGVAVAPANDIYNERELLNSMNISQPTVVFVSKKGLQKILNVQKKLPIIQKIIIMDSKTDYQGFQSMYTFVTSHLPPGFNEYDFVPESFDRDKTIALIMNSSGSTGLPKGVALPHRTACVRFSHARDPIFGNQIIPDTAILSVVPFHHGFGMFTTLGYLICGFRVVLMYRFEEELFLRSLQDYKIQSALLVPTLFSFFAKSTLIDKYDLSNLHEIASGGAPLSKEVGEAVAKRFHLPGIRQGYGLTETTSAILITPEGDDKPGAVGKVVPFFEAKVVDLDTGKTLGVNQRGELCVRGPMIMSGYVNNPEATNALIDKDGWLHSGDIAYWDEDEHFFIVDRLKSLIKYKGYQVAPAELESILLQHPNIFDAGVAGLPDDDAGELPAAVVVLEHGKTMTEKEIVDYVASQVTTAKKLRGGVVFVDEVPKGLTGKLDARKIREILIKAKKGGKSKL

On to `O=P1(N(CCCl)CCCl)NCCCO1` (configuration not stated), for which the compound was called inactive in [1], in [2], in assay [3], in [4] and in assay [6]. For the same compound, the Potency result in [5], in [7], in assay [8], in assay [9], in assay [10] and in assay [11] was “inactive” each time. Further, the Potency entry in assay [12], in assay [13], in assay [14], in assay [15] and in [16] was “inactive” throughout.

Turning to `O=C(O)c1nc(Cl)ccc1Cl`, the Potency result in assay [17], in assay [7], in assay [8], in assay [9], in [12] and in assay [15] was “inactive” throughout. The Potency result in [16] and in assay [18] was “inactive” in each case. The call in [19] was inactive.

Regarding `Cc1cc(-c2ccc(N)c(C)c2)ccc1N`, the Potency in [20] is 15.1 µM (active); in assay [7] it was 36 µM (active) and 56.2 µM (active) and 63.3 µM (active); in assay [11], 12.2 µM (active); in [15], 1.35 µM (active). Also, the Potency result in assay [8], in assay [9], in assay [10] and in assay [12] was “inactive” each time. For the same compound, the result in [19] was inactive.

Take `CCCCCCCCn1cc[n+](C)c1`: the Potency result in assay [20], in assay [7], in assay [12] and in assay [15] was “inactive” each time. The outcome in assay [19] was inactive.

With `CCCCCCCCCCCCCCCCn1cc[n+](C)c1`, the Potency result in assay [20] and in assay [15] was “inactive” in each case. The Potency was 81.4 µM (active) and inactive in assay [7]; “inactive and 30.9 µM (active) and 27.4 µM (active)” in assay [10]; “inactive and 61.7 µM (active) and 27.4 µM (active)” in assay [12]; “inactive and 49.4 µM (active) and 31 µM (active)” in assay [16]. Moreover, the outcome in assay [19] was inactive.

Take `CCCCn1cc[n+](C)c1C`: the Potency entry in assay [17], in [7], in assay [8], in assay [9] and in assay [12] was “inactive” in each case. Also, the call in [19] was inactive.

`CCCCCCCCCCCCOS(=O)(=O)O`: the Potency entry in assay [17], in assay [8], in [9] and in [12] was “inactive” throughout. The compound was called inactive in assay [19].

As for `Cc1cc(Cl)ccc1OCC(=O)O`, the Potency entry in assay [7], in [8], in [9], in assay [10], in [11] and in [12] was “inactive” in each case. Also, the Potency entry in [15] was “inactive”. Further, the result in [19] was inactive.

Consider `CCCCCCCCCCn1cc[n+](C)c1`, for which the Potency entry in [17] was “inactive and 8.62 µM (active)”. Besides, the Potency result in [7], in assay [9], in [12] and in assay [16] was “inactive” throughout. The result in assay [19] was inactive.

Turning to `Nc1ccc(-c2ccc(N)c(Cl)c2)cc1Cl`, the Potency is 35.8 µM (active) and 33.2 µM (active) and 12.6 µM (active) in assay [7]; “inactive and 27.3 µM (active)” in assay [12]. The Potency entry in assay [8], in assay [9] and in [15] was “inactive” throughout. The compound was classed as inactive in [19].

Regarding `O=C(O)COc1ccc(Cl)cc1Cl`, the Potency result in assay [7], in [8], in [9] and in [12] was “inactive” throughout. In assay [19], the compound was classed as inactive.

With `Oc1ccccc1-c1ccccc1`, the Potency entry in [7], in assay [8], in [9], in assay [10], in assay [12] and in [18] was “inactive” in each case. The Potency entry in [11] was “inactive and 35.2 µM (active)”. The outcome in [19] was inactive.

For `CNC`, the Potency result in assay [7], in [8], in assay [9], in assay [12], in assay [16] and in assay [18] was “inactive” each time. The result in assay [19] was inactive.

Take `CCC[N+]1(C)CCCCC1`: the Potency result in assay [17], in assay [7], in assay [8], in assay [9], in assay [12] and in [15] was “inactive” throughout. Also, the compound was classed as inactive in assay [19].

`O=c1[nH]c(=O)n(Cl)c(=O)n1Cl`: the Potency result in assay [7], in assay [8], in assay [9], in [12], in assay [13] and in [14] was “inactive” each time. Moreover, the Potency result in assay [16] and in assay [18] was “inactive” in each case. Further, the result in assay [19] was inactive.

As to `CC(Cl)(Cl)C(=O)O`, the Potency entry in assay [17], in assay [7], in assay [8], in [9], in assay [12] and in assay [15] was “inactive” in each case. Besides, the result in assay [19] was inactive.

As to `C[N+](C)(C)Cc1ccccc1`, the Potency result in assay [7], in assay [8], in assay [9], in assay [12], in assay [15] and in assay [18] was “inactive” each time. The compound was called inactive in assay [19].
